This note sets out measurements from article PMC9838217, “Structure of SALL4 zinc finger domain reveals link between AT-rich DNA binding and Okihiro syndrome”.

Changes are numbered by the printed parent chain.

What all share (test): HT-SELEX; high values mean tight binding
Holding throughout (settings): protein: recombinant; vector His6-GST; dsDNA, one strand shown

One assay addresses T1, SALL4 ZFC4 WT (HT-SELEX) (Mus musculus, UniProt Q8BX22 870-940).
T1 sequence: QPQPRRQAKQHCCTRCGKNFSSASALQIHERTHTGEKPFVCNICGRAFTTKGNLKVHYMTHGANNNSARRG
The gist of the method: (§1)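 Binding signal is defined as the fold change of each canonical k-mer's read fraction versus the initial random library. Selections used 1 µg of purified recombinant mouse SALL4 zinc finger cluster 4 (residues 870–940) with library DNA (1.5 µg first cycle, 200 ng later) in 100 µl of 10 mM Tris–HCl pH 7.5, 50 mM NaCl, poly(dI-dC) and DTT, for 10 min at room temperature, followed by Ni2+ bead capture, washing and PCR. Up to 6 such cycles were run in triplicate before MiSeq sequencing and 6-mer scanning.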

In assay [1] the target is T2, SALL4 ZFC4 R900W (HT-SELEX) (Mus musculus, UniProt Q8BX22 870-940, R900W).
T2 sequence: T1 sequence with R31W
The gist of the method: as §1

Assay [2] has as its target T3, SALL4 ZFC4 G921D (HT-SELEX) (Mus musculus, UniProt Q8BX22 870-940, G921D).
T3 sequence: T1 sequence with G52D
The gist of the method:
as §1

Take CAACAG: the results for the binding signal (with SALL4 ZFC4 WT (HT-SELEX); in assay [1]; in assay [2]) were 0.698 ± 0.0379 fold-change vs cycle 0, 0.824 ± 0.0446 fold-change vs cycle 0 and 0.869 ± 0.0293 fold-change vs cycle 0, respectively.

On to GCCTGA, for which the binding signal in the assay with SALL4 ZFC4 WT (HT-SELEX) turned out to be 0.303 ± 0.0278 fold-change vs cycle 0; in assay [1], 0.386 ± 0.0159 fold-change vs cycle 0; in assay [2], 0.497 ± 0.0446 fold-change vs cycle 0.

Regarding ATATCC, the binding signal with SALL4 ZFC4 WT (HT-SELEX) worked out at 1.52 ± 0.0519 fold-change vs cycle 0; in assay [1], 1.43 ± 0.0827 fold-change vs cycle 0; in assay [2], 1.37 ± 0.0764 fold-change vs cycle 0.

As to AAAATC, the binding signal with SALL4 ZFC4 WT (HT-SELEX) worked out at 1.66 ± 0.102 fold-change vs cycle 0; in assay [1], 1.58 ± 0.0564 fold-change vs cycle 0; in assay [2], 1.53 ± 0.0679 fold-change vs cycle 0.

For GATCTA, the binding signal was determined as 1.25 ± 0.0377 fold-change vs cycle 0 with SALL4 ZFC4 WT (HT-SELEX), 1.36 ± 0.0544 fold-change vs cycle 0 in assay [1] and 1.41 ± 0.0811 fold-change vs cycle 0 in assay [2].

For ATCTCC, the binding signal with SALL4 ZFC4 WT (HT-SELEX) amounted to 0.945 ± 0.0285 fold-change vs cycle 0; in assay [1] it was 1.04 ± 0.0372 fold-change vs cycle 0; in assay [2] it was 1.06 ± 0.0438 fold-change vs cycle 0.

For AACCTT, the binding signal with SALL4 ZFC4 WT (HT-SELEX) amounted to 1.35 ± 0.0624 fold-change vs cycle 0; in assay [1], 1.5 ± 0.0445 fold-change vs cycle 0; in assay [2] it was 1.39 ± 0.0775 fold-change vs cycle 0.

As to CTGTCC, the binding signal amounted to 0.398 ± 0.039 fold-change vs cycle 0 in the assay with SALL4 ZFC4 WT (HT-SELEX), 0.493 ± 0.0175 fold-change vs cycle 0 in assay [1] and 0.587 ± 0.0324 fold-change vs cycle 0 in assay [2].

For ATATAC, the figures for the binding signal (in the assay with SALL4 ZFC4 WT (HT-SELEX); in assay [1]; in assay [2]) were 2.19 ± 0.164 fold-change vs cycle 0, 1.98 ± 0.103 fold-change vs cycle 0 and 1.78 ± 0.131 fold-change vs cycle 0, respectively.

In the case of AAGTAG, the binding signal in the assay with SALL4 ZFC4 WT (HT-SELEX) was 1.32 ± 0.0481 fold-change vs cycle 0; in assay [1], 1.52 ± 0.0706 fold-change vs cycle 0; in assay [2], 1.39 ± 0.0907 fold-change vs cycle 0.

On to TATACA, for which the binding signal came out at 2.08 ± 0.107 fold-change vs cycle 0 with SALL4 ZFC4 WT (HT-SELEX), 1.99 ± 0.114 fold-change vs cycle 0 in assay [1] and 1.77 ± 0.145 fold-change vs cycle 0 in assay [2].

In the case of CACAGG, the values for the binding signal (with SALL4 ZFC4 WT (HT-SELEX); in assay [1]; in assay [2]) were 0.432 ± 0.00836 fold-change vs cycle 0, 0.527 ± 0.0297 fold-change vs cycle 0 and 0.624 ± 0.0533 fold-change vs cycle 0, respectively.

Consider ATACAG, for which the binding signal came out at 1.33 ± 0.0931 fold-change vs cycle 0 with SALL4 ZFC4 WT (HT-SELEX), 1.41 ± 0.0818 fold-change vs cycle 0 in assay [1] and 1.36 ± 0.0886 fold-change vs cycle 0 in assay [2].

AATATG: the figures for the binding signal (in the assay with SALL4 ZFC4 WT (HT-SELEX); in assay [1]; in assay [2]) were 2.8 ± 0.213 fold-change vs cycle 0, 1.83 ± 0.0804 fold-change vs cycle 0 and 1.66 ± 0.102 fold-change vs cycle 0, respectively.

As for GCTCTA, the binding signal is 0.572 ± 0.0244 fold-change vs cycle 0 with SALL4 ZFC4 WT (HT-SELEX), 0.686 ± 0.0351 fold-change vs cycle 0 in assay [1] and 0.788 ± 0.0186 fold-change vs cycle 0 in assay [2].

For GTAGAA, the binding signal with SALL4 ZFC4 WT (HT-SELEX) came to 1.21 ± 0.0427 fold-change vs cycle 0; in assay [1] it was 1.36 ± 0.0162 fold-change vs cycle 0; in assay [2], 1.27 ± 0.0697 fold-change vs cycle 0.

In the case of GAAAGC, the values for the binding signal (with SALL4 ZFC4 WT (HT-SELEX); in assay [1]; in assay [2]) were 0.586 ± 0.0266 fold-change vs cycle 0, 0.698 ± 0.0129 fold-change vs cycle 0 and 0.775 ± 0.0469 fold-change vs cycle 0, respectively.

As for TCTTAA, the results for the binding signal (with SALL4 ZFC4 WT (HT-SELEX); in assay [1]; in assay [2]) were 2.07 ± 0.0682 fold-change vs cycle 0, 2.14 ± 0.15 fold-change vs cycle 0 and 1.86 ± 0.222 fold-change vs cycle 0, respectively.

As for CTGTTA, the binding signal with SALL4 ZFC4 WT (HT-SELEX) amounted to 1.37 ± 0.0494 fold-change vs cycle 0; in assay [1], 1.47 ± 0.0717 fold-change vs cycle 0; in assay [2] it was 1.39 ± 0.112 fold-change vs cycle 0.

With ATCATA, the binding signal with SALL4 ZFC4 WT (HT-SELEX) is 2.91 ± 0.29 fold-change vs cycle 0; in assay [1], 2.08 ± 0.118 fold-change vs cycle 0; in assay [2], 1.88 ± 0.177 fold-change vs cycle 0.

In the case of GATTCC, the binding signal was 0.9 ± 0.0488 fold-change vs cycle 0 in the assay with SALL4 ZFC4 WT (HT-SELEX), 0.964 ± 0.0255 fold-change vs cycle 0 in assay [1] and 1.03 ± 0.0179 fold-change vs cycle 0 in assay [2].

On to AAGTGT, for which the binding signal with SALL4 ZFC4 WT (HT-SELEX) is 1.24 ± 0.0333 fold-change vs cycle 0; in assay [1], 1.35 ± 0.0203 fold-change vs cycle 0; in assay [2], 1.3 ± 0.0159 fold-change vs cycle 0.

As for ATCGTA, the values for the binding signal (with SALL4 ZFC4 WT (HT-SELEX); in assay [1]; in assay [2]) were 1.24 ± 0.0384 fold-change vs cycle 0, 1.28 ± 0.0284 fold-change vs cycle 0 and 1.29 ± 0.0379 fold-change vs cycle 0, respectively.

In the case of AGATAA, the binding signal in the assay with SALL4 ZFC4 WT (HT-SELEX) was 2.16 ± 0.129 fold-change vs cycle 0; in assay [1] it was 2.17 ± 0.195 fold-change vs cycle 0; in assay [2], 1.87 ± 0.206 fold-change vs cycle 0.

As to AGTGAG, the binding signal in the assay with SALL4 ZFC4 WT (HT-SELEX) stood at 0.933 ± 0.017 fold-change vs cycle 0; in assay [1], 1.03 ± 0.0394 fold-change vs cycle 0; in assay [2], 1.05 ± 0.0473 fold-change vs cycle 0.

As to CCCTCA, the binding signal with SALL4 ZFC4 WT (HT-SELEX) stood at 0.502 ± 0.0184 fold-change vs cycle 0; in assay [1], 0.579 ± 0.0163 fold-change vs cycle 0; in assay [2], 0.665 ± 0.0275 fold-change vs cycle 0.

In the case of CAGGGA, the values for the binding signal (in the assay with SALL4 ZFC4 WT (HT-SELEX); in assay [1]; in assay [2]) were 0.492 ± 0.0092 fold-change vs cycle 0, 0.57 ± 0.0327 fold-change vs cycle 0 and 0.629 ± 0.0495 fold-change vs cycle 0, respectively.

On to ATATGC, for which the binding signal in the assay with SALL4 ZFC4 WT (HT-SELEX) stood at 1.17 ± 0.106 fold-change vs cycle 0; in assay [1], 1.07 ± 0.0294 fold-change vs cycle 0; in assay [2], 1.13 ± 0.0399 fold-change vs cycle 0.

For the sequence CATGAG, the binding signal with SALL4 ZFC4 WT (HT-SELEX) is 0.884 ± 0.0345 fold-change vs cycle 0; in assay [1], 0.992 ± 0.0188 fold-change vs cycle 0; in assay [2], 1.03 ± 0.0481 fold-change vs cycle 0.

For the sequence AATTCC, the binding signal in the assay with SALL4 ZFC4 WT (HT-SELEX) was 1.34 ± 0.0764 fold-change vs cycle 0; in assay [1], 1.36 ± 0.0844 fold-change vs cycle 0; in assay [2] it was 1.31 ± 0.0693 fold-change vs cycle 0.
